The results in this text go back to PubChem BioAssay (EPA / NIEHS).

Conditions in all cases: mRNA level, 48 h; actives raise or lower the signal
Read-out in experiment [1]: Apoptosis regulator Bcl-2 (Homo sapiens) (UniProt P10415)
Nature of the experiment: LTEA_HepaRG_BCL2: Life Technologies and Expression Analysis (LTEA) Assay for Bcl-2 gene using HepaRG (AID 2283475). In a few lines:
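Plated human HepaRG cells are exposed to test chemicals for 48 h across eight concentrations from 100 uM downward in half-log steps (0.5% DMSO). BCL2 expression is then measured by qRT-PCR with housekeeping normalisation and fitted bidirectionally against vehicle.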

Read-out in experiment [2]: Bcl-2 (BID) gene, BID (gene 637)
Description: LTEA_HepaRG_BID: Life Technologies and Expression Analysis (LTEA) Assay for Bcl-2 (BID) gene using HepaRG (AID 2283476). In a few lines: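 Cells are plated, cultured 48 h, switched to serum-free induction medium, then dosed 48 h (100 uM top, half-log steps, 0.5% DMSO). RNA is isolated and BID expression read by qRT-PCR.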

Read-out in experiment [3]: Caspase-3 (Homo sapiens) (UniProt P42574)
Nature of the experiment: LTEA_HepaRG_CASP3: Life Technologies and Expression Analysis (LTEA) Assay for cysteine-aspartic acid protease (CASP3) using HepaRG (AID 2283477). In a few lines:
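In HepaRG liver cells dosed for 48 h at up to 100 uM (eight-point, duplicate), CASP3 expression changes are scored by qRT-PCR. Activity is fitted in both directions with 0.5% DMSO as baseline.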

Read-out in experiment [4]: Cytochrome P450 (CYP1A2), CYP1A2 (gene 1544)
Nature of the experiment: LTEA_HepaRG_CYP1A2: Life Technologies and Expression Analysis (LTEA) Assay for Cytochrome P450 (CYP1A2) using HepaRG (AID 2283479). In a few lines:
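Assesses CYP1A2 mRNA in human HepaRG liver cells after 48 h chemical exposure at up to 100 uM. Values come from qRT-PCR with bidirectional curve fitting relative to DMSO.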

Read-out in experiment [5]: cysteine-aspartic acid protease (CASP8), CASP8 (gene 841)
Description: LTEA_HepaRG_CASP8: Life Technologies and Expression Analysis (LTEA) Assay for cysteine-aspartic acid protease (CASP8) using HepaRG (AID 2283480). In a few lines: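 qRT-PCR readout of CASP8 mRNA, normalized to three housekeeping genes, after 48 h chemical exposure of HepaRG cells; 8-point half-log series, top 100 uM, 0.5% DMSO vehicle. Bidirectional curve fitting against DMSO baseline.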

Read-out in experiment [6]: Cytochrome P450 (CYP2B6), CYP2B6 (gene 1555)
Description: LTEA_HepaRG_CYP2B6: Life Technologies and Expression Analysis (LTEA) Assay for Cytochrome P450 (CYP2B6) using HepaRG (AID 2283481). In a few lines: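 Using 48 h treatment of HepaRG cells in serum-free induction medium, concentrations spanned half-log steps from 100 uM in 0.5% DMSO vehicle. CYP2B6 mRNA induction or loss is scored by qRT-PCR against DMSO.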

Read-out in experiment [7]: Cytochrome P450 2C19 (Homo sapiens) (UniProt P33261)
Description: LTEA_HepaRG_CYP2C19: Life Technologies and Expression Analysis (LTEA) Assay for CYP2C19 using HepaRG (AID 2283482). The procedure, abridged: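 Human HepaRG liver cells received test chemicals for 48 h (highest 100 uM, half-log dilutions in 0.5% DMSO). CYP2C19 mRNA induction or loss is read by multiplexed qRT-PCR and fitted in both directions versus vehicle.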

Read-out in experiment [8]: CYP2C8 (gene 1558)
Description: LTEA_HepaRG_CYP2C8: Life Technologies and Expression Analysis (LTEA) Assay for CYP2C8 using HepaRG (AID 2283483). In a few lines: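 HepaRG (human liver line), 48 h chemical exposure, 8-pt half-log series from 100 uM, 0.5% DMSO vehicle. Readout: CYP2C8 transcript by qRT-PCR, housekeeping-normalized. Bidirectional fit vs DMSO baseline.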

Read-out in experiment [9]: CYP2C9 (gene 1559)
Description: LTEA_HepaRG_CYP2C9: Life Technologies and Expression Analysis (LTEA) Assay for CYP2C9 using HepaRG (AID 2283484). In a few lines:
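HepaRG, 48 h dosing, 8-pt half-log series, top 100 uM, 0.5% DMSO vehicle. Read-out: CYP2C9 transcript by TaqMan qRT-PCR, housekeeping-normalized (ACTB/GAPDH/POLR2A). Gain or loss fitted vs DMSO baseline.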

Read-out in experiment [10]: CYP2E1 (gene 1571)
Description: LTEA_HepaRG_CYP2E1: Life Technologies and Expression Analysis (LTEA) Assay for CYP2E1 using HepaRG (AID 2283485). In a few lines: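 Readout is qRT-PCR of CYP2E1 mRNA, normalized to three housekeeping genes and fitted bidirectionally against 0.5% DMSO. HepaRG cells were dosed 48 h at eight concentrations, highest 100 uM with half-log dilutions.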

Read-out in experiment [11]: CYP4A11 (gene 1579)
Nature of the experiment: LTEA_HepaRG_CYP4A11: Life Technologies and Expression Analysis (LTEA) Assay for CYP4A11 using HepaRG (AID 2283486). In a few lines:
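Readout is CYP4A11 mRNA induction or suppression (qRT-PCR, ACTB/GAPDH/POLR2A normalization) in human HepaRG cells after 48 h chemical treatment, concentrations to 100 uM in 0.5% DMSO, fitted bidirectionally against vehicle.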

Read-out in experiment [12]: Cytochrome P450 3A4 (Homo sapiens) (UniProt P08684)
Description: LTEA_HepaRG_CYP3A4: Life Technologies and Expression Analysis (LTEA) Assay for CYP3A4 using HepaRG (AID 2283487). The procedure, abridged:
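HepaRG, 48 h exposure, 8-pt CRC from 100 uM (half-log), 0.5% DMSO, duplicates; serum-free induction medium. Readout: CYP3A4 mRNA, qRT-PCR, ACTB/GAPDH/POLR2A normalization. Bidirectional fit vs DMSO.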

Read-out in experiment [13]: DNA damage-inducible transcript 3 (DDIT3), DDIT3 (gene 1649)
Nature of the experiment: LTEA_HepaRG_DDIT3: Life Technologies and Expression Analysis (LTEA) Assay for DNA damage-inducible transcript 3 (DDIT3) using HepaRG (AID 2283488). In a few lines:
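Cells are human HepaRG liver cells treated for 48 h with eight half-log concentrations up to 100 uM in 0.5% DMSO. Transcript levels come from qRT-PCR normalized to three housekeeping genes, with activity fitted in both directions relative to vehicle.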

Read-out in experiment [14]: Pro-epidermal growth factor (Homo sapiens) (UniProt P01133)
Description: LTEA_HepaRG_EGF: Life Technologies and Expression Analysis (LTEA) Assay for Epidermal growth factor (EGF) using HepaRG (AID 2283489). In a few lines:
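EGF expression changes in human HepaRG cells are scored by bidirectional fitting relative to 0.5% DMSO controls. Chemicals are tested at eight half-log concentrations up to 100 uM for 48 h in serum-free induction medium.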

Read-out in experiment [15]: Early growth response protein 1 (EGR1) transcription factor, EGR1 (gene 1958)
Description: LTEA_HepaRG_EGR1: Life Technologies and Expression Analysis (LTEA) Assay for Early growth response protein 1 (EGR1) transcription factor using HepaRG (AID 2283490). In a few lines:
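HepaRG, 48 h exposure, 8-pt half-log series from 100 uM, 0.5% DMSO vehicle; EGR1 transcript by TaqMan qRT-PCR (Fluidigm array), housekeeping-normalized; bidirectional fit relative to DMSO baseline.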

Read-out in experiment [16]: Ezrin (EZR), EZR (gene 7430)
Description: LTEA_HepaRG_EZR: Life Technologies and Expression Analysis (LTEA) Assay for Ezrin (EZR) using HepaRG (AID 2283491). The procedure, abridged:
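Read-out is EZR transcript level by qRT-PCR, normalized to three housekeeping genes and fitted bidirectionally against the DMSO control. Human HepaRG cells received test chemicals for 48 h at eight half-log concentrations up to 100 uM in 0.5% DMSO.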

Read-out in experiment [17]: Cytochrome P450 3A7 (Homo sapiens) (UniProt P24462)
Description: LTEA_HepaRG_CYP3A7: Life Technologies and Expression Analysis (LTEA) Assay for CYP3A7 using HepaRG (AID 2283492). The procedure, abridged: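 Cells were thawed, plated, cultured 48 h, then treated for a further 48 h with chemicals (eight-point half-log series from 100 uM, 0.5% DMSO). RNA was isolated and CYP3A7 expression quantified by qRT-PCR normalised to ACTB, GAPDH and POLR2A.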

Read-out in experiment [18]: CYP3A5 (gene 1577)
Nature of the experiment: LTEA_HepaRG_CYP3A5: Life Technologies and Expression Analysis (LTEA) Assay for CYP3A5 using HepaRG (AID 2283493). The procedure, abridged: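 Human HepaRG hepatic cells receive 48 h chemical treatment at eight concentrations (half-log steps from 100 uM) in 0.5% DMSO. Expression of CYP3A5 is quantified by Fluidigm qRT-PCR and normalized to three reference genes.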

Read-out in experiment [19]: Fatty Acid-Binding Protein 1 (FABP1), FABP1 (gene 2168)
Description: LTEA_HepaRG_FABP1: Life Technologies and Expression Analysis (LTEA) Assay for Fatty Acid-Binding Protein 1 (FABP1) using HepaRG (AID 2283494). In a few lines:
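qRT-PCR readout of FABP1 transcript (normalized to three housekeeping genes) after 48 h chemical exposure of HepaRG cells; eight concentrations, half-log steps, max 100 uM, 0.5% DMSO vehicle; gain or loss fitted relative to DMSO baseline.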

Read-out in experiment [20]: Cytochrome P450 (CYP24A1), CYP24A1 (gene 1591)
Description: LTEA_HepaRG_CYP24A1: Life Technologies and Expression Analysis (LTEA) Assay for Cytochrome P450 (CYP24A1) using HepaRG (AID 2283478). The procedure, abridged: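 Human liver HepaRG cultures receive each chemical for 48 h across an eight-point half-log series topping at 100 uM in 0.5% DMSO. Induction or suppression of CYP24A1 mRNA is scored relative to vehicle after housekeeping-gene normalization.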

The structures appear in SMILES notation. Activity calls are given as the source filed them. How the source made its calls: active means hit-call score of the fitted dose curve at least 0.9, where 1 is the maximum; inactive means score below 0.9.

Chain of Cytochrome P450 3A7 (Homo sapiens) (P24462 whole entry, looked up): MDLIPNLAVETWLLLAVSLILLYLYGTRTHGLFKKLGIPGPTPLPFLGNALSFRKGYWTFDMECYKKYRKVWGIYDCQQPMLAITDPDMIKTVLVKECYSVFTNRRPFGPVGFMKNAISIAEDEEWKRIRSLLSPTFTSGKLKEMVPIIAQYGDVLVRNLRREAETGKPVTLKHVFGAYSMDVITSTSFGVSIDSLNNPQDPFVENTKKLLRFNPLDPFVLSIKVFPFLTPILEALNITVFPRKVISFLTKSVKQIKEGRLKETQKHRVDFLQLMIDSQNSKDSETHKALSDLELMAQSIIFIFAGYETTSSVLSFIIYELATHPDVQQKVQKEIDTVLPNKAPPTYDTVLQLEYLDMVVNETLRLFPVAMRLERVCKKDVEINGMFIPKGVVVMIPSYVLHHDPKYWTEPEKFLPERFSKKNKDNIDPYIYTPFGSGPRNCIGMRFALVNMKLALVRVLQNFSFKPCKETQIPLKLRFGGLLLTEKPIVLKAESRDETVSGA
Chain of Apoptosis regulator Bcl-2 (Homo sapiens) (P10415 whole entry, looked up): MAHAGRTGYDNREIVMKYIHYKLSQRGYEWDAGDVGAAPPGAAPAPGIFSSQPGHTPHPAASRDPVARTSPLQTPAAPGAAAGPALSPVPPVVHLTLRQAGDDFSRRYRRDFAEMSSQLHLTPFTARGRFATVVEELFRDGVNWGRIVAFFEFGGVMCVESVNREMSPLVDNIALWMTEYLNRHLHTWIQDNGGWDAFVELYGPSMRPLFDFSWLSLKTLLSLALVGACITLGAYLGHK
Chain of Caspase-3 (Homo sapiens) (P42574 whole entry, looked up): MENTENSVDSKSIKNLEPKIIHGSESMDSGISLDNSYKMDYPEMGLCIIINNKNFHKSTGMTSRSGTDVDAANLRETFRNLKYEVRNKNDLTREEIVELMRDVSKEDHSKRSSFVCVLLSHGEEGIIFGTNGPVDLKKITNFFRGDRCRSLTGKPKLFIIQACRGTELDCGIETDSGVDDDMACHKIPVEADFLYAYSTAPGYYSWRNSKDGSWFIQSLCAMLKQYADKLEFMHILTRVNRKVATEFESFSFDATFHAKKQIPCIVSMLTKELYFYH
Chain of Cytochrome P450 3A4 (Homo sapiens) (P08684 whole entry, looked up): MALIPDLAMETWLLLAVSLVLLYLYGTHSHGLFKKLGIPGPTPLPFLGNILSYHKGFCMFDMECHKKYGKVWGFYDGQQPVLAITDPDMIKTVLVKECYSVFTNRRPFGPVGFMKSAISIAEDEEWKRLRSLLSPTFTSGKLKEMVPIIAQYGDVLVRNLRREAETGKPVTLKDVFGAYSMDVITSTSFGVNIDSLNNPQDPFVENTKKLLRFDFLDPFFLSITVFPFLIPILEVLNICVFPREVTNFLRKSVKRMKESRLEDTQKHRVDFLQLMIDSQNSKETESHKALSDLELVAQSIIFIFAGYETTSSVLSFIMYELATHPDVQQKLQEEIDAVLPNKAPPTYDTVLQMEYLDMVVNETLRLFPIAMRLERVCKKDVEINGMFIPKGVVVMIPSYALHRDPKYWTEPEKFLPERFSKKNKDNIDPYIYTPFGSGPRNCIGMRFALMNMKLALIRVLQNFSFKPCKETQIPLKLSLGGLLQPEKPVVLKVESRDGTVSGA
Chain of Cytochrome P450 2C19 (Homo sapiens) (P33261 whole entry, looked up): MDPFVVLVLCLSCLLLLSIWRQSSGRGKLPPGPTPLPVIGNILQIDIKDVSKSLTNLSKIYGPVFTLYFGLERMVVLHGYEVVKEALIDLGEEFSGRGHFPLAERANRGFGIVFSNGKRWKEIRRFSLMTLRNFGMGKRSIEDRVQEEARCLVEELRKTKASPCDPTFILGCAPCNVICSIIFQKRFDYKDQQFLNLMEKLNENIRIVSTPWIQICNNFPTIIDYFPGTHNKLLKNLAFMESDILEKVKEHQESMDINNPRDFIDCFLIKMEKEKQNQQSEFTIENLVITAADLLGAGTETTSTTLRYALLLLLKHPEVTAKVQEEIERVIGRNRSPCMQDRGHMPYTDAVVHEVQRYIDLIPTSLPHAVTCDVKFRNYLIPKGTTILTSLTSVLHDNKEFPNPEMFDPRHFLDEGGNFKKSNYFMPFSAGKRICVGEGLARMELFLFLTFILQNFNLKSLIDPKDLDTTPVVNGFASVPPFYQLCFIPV

As for `NCc1cccc(C2CCN(C(=O)c3ccc(C#Cc4ccccc4F)o3)CC2)c1`, the compound was classed as inactive in experiment [1], in experiment [3], in experiment [14], in experiment [15], in experiment [16] and in experiment [19]. In addition, the AC50 in experiment [2] was 79.9 µM (active); in [4] it was 90 µM (active); in experiment [5] it was 78 µM (active); in [6], 83 µM (active); in experiment [7], 89.3 µM (active); in experiment [8], 94 µM (active). The AC50 in experiment [9] is 91.7 µM (active); in [10], 79.3 µM (active); in experiment [11], 82.4 µM (active); in [12] it was 75.2 µM (active); in experiment [13], 75.4 µM (active); in experiment [17] it was 77.7 µM (active). Moreover, the AC50 in experiment [18] is 81.1 µM (active).

`COCC(C)OCC(C)OCC(C)O` (configuration not stated): the result in experiment [1], in experiment [2], in [3], in experiment [20], in experiment [4] and in experiment [5] was inactive. The compound was called inactive in experiment [7], in experiment [8], in experiment [9], in [11], in experiment [12] and in experiment [13]. Besides, the call in experiment [14], in [15], in experiment [16], in experiment [17], in [18] and in experiment [19] was inactive. The AC50 in [6] is 25.8 µM (active).

On to `Cc1ccc2oc(CN(Cc3ccccc3)C(=O)Nc3c(F)cc(F)cc3F)c(-c3ccc(Cl)cc3)c2c1`, for which the AC50 in [1] was 44.2 µM (active); in experiment [6], 77 µM (active); in experiment [9], 12.4 µM (active); in experiment [11], 34.8 µM (active); in experiment [12] it was 5.39 µM (active); in [13], 64.3 µM (active). Moreover, the AC50 in [19] is 13 µM (active). In addition, the compound was called inactive in [2], in experiment [3], in experiment [20], in experiment [7], in experiment [8] and in [14]. Further, the compound was called inactive in [15], in [16] and in experiment [18].

Take `CCCCCCCC[Si](OCC)(OCC)OCC`: the compound was classed as inactive in experiment [1], in experiment [2], in experiment [3], in experiment [20], in experiment [4] and in experiment [6]. Moreover, the outcome in experiment [7], in experiment [8], in experiment [9], in experiment [11], in [12] and in experiment [13] was inactive. The outcome in [14], in [15], in experiment [16], in experiment [18] and in experiment [19] was inactive.

On to `CCCCCCCCCCCO`, for which the compound was classed as inactive in [1], in experiment [2], in experiment [3], in [20], in [4] and in experiment [6]. Further, the result in experiment [7], in experiment [8], in [9], in experiment [10], in [11] and in experiment [12] was inactive. Also, the outcome in [13], in experiment [14], in [15], in [16], in experiment [18] and in [19] was inactive.

`OCCO`: the result in experiment [1], in experiment [2], in [20], in [4], in experiment [6] and in [7] was inactive. Further, the compound was called inactive in [8], in experiment [9], in experiment [10], in experiment [11], in experiment [12] and in experiment [13]. In addition, the call in experiment [15], in experiment [16], in experiment [17], in experiment [18] and in experiment [19] was inactive. Also, the AC50 in experiment [3] is 9.97 µM (active).

What is called AC50 is the concentration at which the activity in the assay is half-maximal.
